Assay outcomes deposited in PubChem BioAssay by National Center for Advancing Translational Sciences (NCATS).
Sampled rows, rich in hits. Any-hit rate of the full collection: about 3.3%.
Vaccinia mCherry: qHTS for Stage-Specific Inhibitors of Vaccinia Orthopoxvirus: mCherry Reporter Primary qHTS. Vaccinia virus mCherry reporter infection, fluorescence. Potency, µM (top dose mostly 36.5 µM), without a hit: top-dose activity change, negative = inhibition, hits mostly inhibitors. actives 0.63% (n = 310,000). AID 720579, 2013; calls by dose curve; tested in A549 cells; also: nearly all actives have a fitted effect of over 35% in size
VACV Venus inh: qHTS for Stage-Specific Inhibitors of Vaccinia Orthopoxvirus: Venus Reporter Primary qHTS; Vaccinia virus Venus reporter expression, fluorescence; actives 0.46% (n = 330,000); Potency, µM (series often up to 36.5 µM), for inactives: top-dose activity change, negative = inhibition, most hits filed as inhibitors; AID 720580, 2013; calls by dose curve; tested in A549 cells; also: nearly all actives have a fitted effect of over 30% in size
HCV inhibitor: qHTS Assay for Inhibitors of Hepatitis C Virus (HCV); Huh7.5.1 HCVcc-Cre infection, luciferase reporter, 44 h; Potency, µM (top dose mostly 41.8 µM), without a hit: at the top dose activity change, negative = inhibition, actives largely listed as inhibitors; actives 3.4% (n = 340,000); active = well fitted inhibition curve with a large enough effect; inconclusive = small, poorly fitted or top-dose-only effect, or another doubt; inactive = no such curve, though single readings can be large or run the other way
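Infectious HCV cell culture screen: compound-treated cells (1,000/well, pre-plated 4 h) are infected with HCVcc-Cre at roughly 0.5 moi and grown 44 h. Infection is quantified by luciferase signal after 15 min substrate incubation at room temperature.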
The depositor's hits bear a star; i = inactive; ? = inconclusive; . = no result shown; ! = not confirmed by another sample. % is scaled to controls: 0 for no effect and ±100 for the full control effect; potency is read from the fitted curve at half-maximal effect.

SMILES | Vaccinia mCherry | VACV Venus inh | HCV inhibitor
COc1ccc(-c2cc(C#N)nc(N3CCN(C)CC3)n2)cc1 | -4% | -13% | 13µM*
CC(C)C[C@H](N)c1cn([C@@H](CCCCN)C(=O)N2CCNCC2)nn1 | 0.5µM* | 0.79µM* | ?
CO[C@H]1[C@H](NC(=O)c2ccsc2)c2ccccc2C12CCN(Cc1cnn(C)c1C)CC2 | -13% | -7% | .
CCn1nnc(-c2ccccc2NC(=O)c2cc(OC)c(OC)c(OC)c2)n1 | -24% | -19% | ?
O=C(CCNC(=O)c1ccc(Br)cc1)NCc1ccncc1 | i | -13% | 30%
Cc1noc(C)c1C(=O)Nc1ccc(-c2nnc3n2CCCCC3)cc1 | -11% | -6% | 3%
CCCCn1c(SCC(N)=O)nc2ccc(N3CCOCC3)cc2c1=O | . | . | -9%
CCOC(=O)c1c(S(=O)(=O)N2CCCC(C(=O)N3CCN(c4ccccc4)CC3)C2)c(C)n(C)c1C (stereo not drawn) | -13% | -15% | .
COc1ccc(CCNC(c2ccc(F)cc2)c2nnc(-c3ccccc3Cl)o2)cc1OC (stereo not drawn) | -13% | -12% | .
O=C(O)c1cc(O)c2c(c1)[C@H]([C@H]1c3cc(C(=O)O)cc(O)c3C(=O)c3c(O[C@@H]4O[C@H](CO)[C@@H](O)[C@H](O)[C@H]4O)cccc31)c1cccc(OC3O[C@H](CO)[C@@H](O)[C@H](O)[C@H]3O)c1C2=O (stereo partly drawn) | i | -14% | 0.35µM*!
CN(C)CCCNC(=S)N(CCN(C)C)Cc1cc2cc3c(cc2[nH]c1=O)OCCO3 | i | -14% | 5%
COc1cc2c(NC3CCN(C)CC3)nc(N3CCCCC3)nc2cc1OCCOCCN(C)C | 10µM* | 13µM* | .
Cc1nc(NC(=O)/C=C/c2ccccc2)sc1C(=O)Nc1ccc(Cl)cc1 | . | . | -27%
O=c1c2cc(N3CCOCC3)ccc2[nH]c(=S)n1CCc1ccccc1 | -17% | -8% | -27%
O=C(CCSc1nc2ccccc2s1)N/N=C/c1c(O)ccc2ccccc12 | . | . | 3.2µM*
COc1ccc(Cl)cc1C(=O)Nc1ccccc1N1CCCCC1 | . | . | 11µM*
CO[C@H]1[C@H](NC(=O)c2ccsc2)c2ccccc2C12CCN(Cc1cc(Cl)ccc1O)CC2 | -28% | -18% | .
CC(C)Cn1c(=O)c2ccccc2n2c(CCC(=O)N3CCN(c4ccccc4)CC3)nnc12 | -23% | -18% | .
O=C(C1CCC(CNS(=O)(=O)c2ccc(Br)s2)CC1)N1CCN(c2ccccc2)CC1 (stereo not drawn) | -16% | -13% | .
CCOc1ccc(S(=O)(=O)N2CCC(C(=O)NCc3ccco3)CC2)cc1C | ? | -28% | -10%
CCS(=O)(=O)N1CCC(NC(=O)C(Cc2cccc(OC)c2OC)NC(C)=O)CC1 (stereo not drawn) | -13% | -11% | -3%
Cc1cccc(S(=O)(=O)c2c(N)n(/N=C/c3ccco3)c3nc4ccccc4nc23)c1 | . | . | 2.5µM*
CCN(CC)c1ccc(/C=C(\C#N)c2nc(-c3cccs3)c(NC(C)=O)s2)cc1 | . | . | 13µM*
CC(C)N(Cc1ccccc1)C(=O)c1nc(-c2ccc(Cl)cc2)n2c1CCCCC2 | -5% | -7% | .
CCN(C[C@H]1N[C@@](Cc2ccccc2)(C(=O)OC)[C@H]2C(=O)N(Cc3ccccc3)C(=O)[C@@H]12)S(=O)(=O)c1ccccc1 | i | -18% | ?
SMILES | Vaccinia mCherry | VACV Venus inh | HCV inhibitor
COc1ccc(N2CCN(CCCn3ccc(NC(=O)OCc4ccccc4)nc3=O)CC2)cc1 | -16% | -23% | .
Cc1ccc(NC(=O)c2cnn3c2NC(=C2CC2)C=C3C(F)F)cc1 | -11% | -9% | .
Cc1ccc(S(=O)(=O)N[C@H](C(=O)OCC(=O)N2N=C(c3ccc(Cl)cc3)CC2c2ccco2)C(C)C)cc1 (stereo partly drawn) | ? | ? | 13µM*
COc1ccc2nc(NC(=O)c3cccc(OCc4c(C)noc4C)c3)sc2c1 | ? | ? | 0.35µM*
Cc1cccc(C)c1NC(=O)COC(=O)c1c2c(nc3ccccc13)/C(=C\c1ccc3c(c1)OCO3)CCC2 | -1% | -13% | -25%
NS(=O)(=O)c1ccc(N=Nc2c(O)ccc3ccccc23)cc1 | i | -10% | -20%
O=C1c2ccc3c4c(ccc(c24)C(=O)N1CCCCO)C(=O)N(CCCCO)C3=O | . | . | 7.1µM*
Cc1nnc2c3ccccc3nc(N3CCN(c4cccc(Cl)c4)CC3)n12 | i | -17% | .
CCOc1ccc(CN2CCN(C(=O)c3cccc(F)c3)CC2)cc1 | -25% | -23% | 11µM*
CCOC(=O)c1cnc2ccc(OCC)cc2c1N1CCN(c2cccc(Cl)c2)CC1 | -25% | -5% | .
CC(C)Cc1ccc(C(C)C(=O)Nc2nccs2)cc1 (stereo not drawn) | -15% | -10% | 2%
Cc1nn2c(Nc3ccc(F)cc3)c3c(nc2c1-c1ccccc1)CCC3 | -15% | -7% | 20%
